Several values for one entry are separate records, joined by “and”; a condition that tells them apart may be missing. Equal values may be shown once. A number with no mark means an inactive call. The rule behind the calls is not given here.
Tested on: Aerobactin synthetase IucA (Klebsiella pneumoniae hvKP1)
Experiment: Biochemical IucA enzyme inhibition primary screen of the Spectrum library (AID 1346200);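 note: 100% = wells without compound and 0% = wells lacking enzyme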
Settings: malachite green pyrophosphate, A620, at 8 µM, stronger effect = lower value

SMILES | activity remaining
CN1CCC(=C2c3ccccc3CCc3sccc32)CC1 | 123%
COc1cc2c(cc1OC)-c1cc3ccc(OC)c(OC)c3c[n+]1CC2 | 97.8% and 112%
CC(C)Cc1ccc(C(C)C(=O)O)cc1 (stereo not given) | 90.9%
CC(C)(Oc1ccc(Cl)cc1)C(=O)O | 122%
CC(C(=O)O)c1cccc(Oc2ccccc2)c1 (stereo not given) | 118%
COc1ccc(CN(CCN(C)C)c2ncccn2)cc1 | 120%
O=c1ccc2ccc(O)cc2o1 | 94.5%
C[C@@H]1CC[C@]2(C(=O)O)CC[C@]3(C)C(=CCC4[C@@]5(C)CC[C@H](O)C(C)(C)C5CC[C@]43C)C2[C@H]1C (stereo not given in full) | 128%
O=c1cc[nH]c(=S)[nH]1 | 97.7%
C[C@@H]1CC[C@@]23CCC4(C)[C@@](C=CC5[C@@]6(C)CCC(=O)C(C)(C)C6CC[C@]54C)(OC2=O)C3[C@H]1C (stereo not given in full) | 112%
C/C=C(/C(=C/C)c1ccc(O)cc1)c1ccc(O)cc1 | 115%
COc1cc(O)c(C(=O)/C=C/c2ccc(OC)c(O)c2)c(OC)c1 | 105%
COc1cc(O)c(C)c(O)c1 | 112%
CC(=O)O[C@@H]1CC2C(C)(C)[C@@H](O)CC[C@]2(C)C2CC[C@@]3(C)[C@H](c4ccoc4)OC(=O)[C@H]4O[C@]43[C@@]21C (stereo not given in full) | 124%
CO[C@@]12[C@@H]3NC3CN1C1=C(C(=O)C(N)=C(C)C1=O)[C@@H]2COC(N)=O (stereo not given in full) | 95.4%
CCOC(=O)C(Cc1ccc(O)cc1)NC(C)=O (stereo not given) | 98.7%
COc1cccc2c1CCC1CC(=O)CC[C@]21C (stereo not given in full) | 119%
CN1CCC(OC(c2ccccc2)c2ccccc2)CC1 | 108%
CC(=O)Oc1ccc2c(c1)CCC1C2CC[C@]2(C)C(=O)CCC12 (stereo not given in full) | 99.1%
COc1c(C(C)C)oc2cc3oc(=O)ccc3cc12 | 102%

SMILES | activity remaining
O=C(COc1ccc(Cl)cc1)N1CCN(Cc2ccc3c(c2)OCO3)CC1 | 107%
CC(C)[C@@H]1CC[C@@H](C)C[C@H]1O | 95.9%
Cc1onc(-c2ccccc2Cl)c1C(=O)N[C@@H]1C(=O)N2[C@@H]1SC(C)(C)[C@@H]2C(=O)O | 96.2%
OC[C@@H](O)[C@@H](O[C@@H]1O[C@H](CO)[C@@H](O)[C@H](O)[C@H]1O)[C@H](O)[C@@H](O)CO | 96.4%
O=c1ccn([C@@H]2O[C@H](COP(=O)(O)OP(=O)(O)OP(=O)(O)O)[C@@H](O)[C@H]2O)c(=O)[nH]1 | 98%
CC(=O)N1CCN(c2ccc(OCC3CO[C@](Cn4ccnc4)(c4ccc(Cl)cc4Cl)O3)cc2)CC1 (stereo not given in full) | 97%
CC(=O)c1c(O)cc(O)cc1O | 94.3%
CC1(C)C2CC[C@]3(C)C(C(=O)C=C4[C@@H]5C[C@@](C)(C(=O)O)CC[C@]5(C)CC[C@]43C)[C@@]2(C)CC[C@@H]1O (stereo not given in full) | 126%
CC(C)(Sc1cc(C(C)(C)C)c(O)c(C(C)(C)C)c1)Sc1cc(C(C)(C)C)c(O)c(C(C)(C)C)c1 | 89.7%
COc1ccc(C2Sc3ccccc3N(CCN(C)C)C(=O)C2OC(C)=O)cc1 (stereo not given) | 114%
C=C1CCC2C(CC2(C)C)C(=O)CCC1O (stereo not given) | 116%
COc1c(-c2coc3cc4c(cc3c2=O)CC(O)C(C)(C)O4)ccc2c1C=CC(C)(C)O2 (stereo not given) | 112%
O=C(Oc1cc(OC(=O)c2ccccc2)c2c(c1)O[C@H](c1ccc(OC(=O)c3ccccc3)c(OC(=O)c3ccccc3)c1)[C@@H](OC(=O)c1ccccc1)C2)c1ccccc1 | 106%
CC(=O)OCC(COC(C)=O)OC(C)=O | 126%
CC(=O)[C@H]1CCC2C3C[C@H](C)C4=CC(=O)CC[C@]4(C)C3[C@@H](O)C[C@@]21C (stereo not given in full) | 101%
COc1cc(O)ccc1C(C)=O | 124%
C=C[C@@](C)(O)CCC1C(=C)C[C@H](OC(C)=O)C2C(C)(C)CCCC12C (stereo not given in full) | 118%
C=C(NC(=O)C(=C)NC(=O)c1csc(C2=NC3c4csc(n4)C4NC(=O)c5csc(n5)C(C(C)(O)C(C)O)NC(=O)C5CSC(=N5)C(=CC)NC(=O)C(C(C)O)NC(=O)c5csc(n5)C3(CC2)NC(=O)C(C)NC(=O)C(=C)NC(=O)C(C)NC(=O)C(C(C)CC)NC2C=Cc3c(C(C)O)cc(nc3C2O)C(=O)OC4C)n1)C(N)=O (stereo not given) | 121%
CCN(CC)CCNC(=O)COc1ccc(OC)cc1 | 108%
CC(C)CCCC(C)[C@H]1CCC2C3CC=C4C[C@@H](O)CC[C@]4(C)C3CC[C@@]21C (stereo not given in full) | 117%

Reference: PubChem BioAssay
